Screening data (PubChem)
Sampled rows, rich in hits. Any-hit rate of the full collection: about 18%.
GCN5L2 inh – blocks human GCN5L2 histone acetyltransferase; Q92830; GCN5L2 HAT assay, ThioGlo1 CoA-SH fluorescence; Potency, µM (doses to about 58.9 µM), without a hit: top-dose activity change, negative = inhibition, actives largely listed as inhibitors; 390,000 tested, 0.21% active; AID 504327
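qHTS, 1536-well. 20nM enzyme, pH 7.5 HEPES/EDTA/Tween-20 buffer; 15 min compound preinc., RT. Start: 75uM H3(1-25), 70uM AcCoA, 50uM ThioGlo1. Read Ex340/Em540 at t=0 (autofluorescence flag) and t=20 min.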
TDP1 cell noCPT – qHTS for Inhibitors of human tyrosyl-DNA phosphodiesterase 1 (TDP1): qHTS in cells in absence of CPT; DT40 Tdp1-/- hTDP1 cells, no CPT, ATP luminescence, 48 h; Potency, µM (top dose mostly 46.2 µM), without a hit: at the highest dose activity change, negative = growth inhibition, actives largely listed as inhibitors; 420,000 tested, 15% active; AID 686978, 2013; note: nearly all actives have a fitted effect of over 55% in size
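Stably hTDP1-transfected Tdp1-null chicken DT40 cells were treated with library compounds minus camptothecin and grown for at least 48 hr at 37 °C, after which cellular ATP was quantified by luminescence.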
DT40 TDP1 CPT – DT40-hTDP1 cell growth loss with CPT; chicken DT40 Tdp1-/-;hTDP1 cells + 20 nM CPT, ATP luminescence, 48 h; Potency, µM (titrated, usually from 46.2 µM), inactives show at the highest dose activity change, negative = growth inhibition, hits mostly inhibitors; 420,000 tested, 12% active; note: nearly all actives have a fitted effect of over 55% in size
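Chicken DT40 Tdp1-/- cells complemented with human TDP1, 400 cells/well, exposed to compounds plus 20 nM camptothecin for at least 48 h at 37 C; viability read as ATP content by CellTiter-Glo luminescence.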
PLK1 PBD block – PLK1 (human) polo-box domain binding inhibition; P53350; 360,000 tested, 2.8% active; Plk1 PBD binding of FITC phosphopeptide, fluorescence polarization; Potency, µM, for the others: max response, negative = inhibition, most hits filed as inhibitors; note: series mostly up to about 57 µM; nearly all actives have a fitted effect of over 65% in size
VDR inhibitor – blocks the human vitamin D receptor; 400,000 tested, 0.93% active; VDR-SRC2-3 peptide fluorescence polarization, 2 h; Potency, µM, inactives show max response, negative = inhibition, actives largely listed as inhibitors; P11473
Target sequence (P11473 whole entry, looked up): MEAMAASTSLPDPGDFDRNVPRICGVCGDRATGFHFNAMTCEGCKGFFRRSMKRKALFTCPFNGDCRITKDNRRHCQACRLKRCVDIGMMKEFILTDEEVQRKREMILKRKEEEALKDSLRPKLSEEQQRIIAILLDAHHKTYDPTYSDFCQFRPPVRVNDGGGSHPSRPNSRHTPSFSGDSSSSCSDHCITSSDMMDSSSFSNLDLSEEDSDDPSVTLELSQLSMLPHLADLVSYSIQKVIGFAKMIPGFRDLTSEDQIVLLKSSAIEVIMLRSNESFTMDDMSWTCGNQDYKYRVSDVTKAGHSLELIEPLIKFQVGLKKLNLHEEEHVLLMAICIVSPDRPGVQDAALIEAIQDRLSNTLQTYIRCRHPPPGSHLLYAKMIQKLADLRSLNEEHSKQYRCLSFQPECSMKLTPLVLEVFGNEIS
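Two reagent solutions held at 4 deg C in the dark were dispensed, compounds pinned at 23 nl, and the mixture incubated 2 h at room temperature. Read-out: fluorescence polarization of VDR–SRC2-3 peptide binding.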
TDP1 inh – blocks human tyrosyl-DNA phosphodiesterase 1; Potency, µM (titrated, usually from 130 µM), for the others: at the top dose activity change, negative = inhibition, usual class: inhibitors; recombinant TDP1, AlphaScreen DNA substrate cleavage; 350,000 tested, 0.28% active; note: nearly all actives have a fitted effect of over 40% in size
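Compounds were preincubated with Tdp1 (1 nM final) for 15 min at room temperature before substrate (15 nM final) started a 5 min reaction; beads (10 ug/ml final) were then added for 10 min before AlphaScreen detection.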
Active calls of the source: *; ? = inconclusive; · = not tested or not shown; [ ] = another dose, or the depositor's remark. Calls come from the whole dose curve; as a rule, active = well fitted curve in the direction sought with a large enough effect; inconclusive = small, poorly fitted or top-dose-only effect, or another doubt; inactive = no such curve, though single readings can be large; an effect the other way counts as inactive or inconclusive. % is set by controls: 0 for no effect and ±100 for the full control effect; potency is the fitted concentration of half-maximal effect.

SMILES	GCN5L2 inh	TDP1 cell noCPT	DT40 TDP1 CPT	PLK1 PBD block	VDR inhibitor	TDP1 inh
Cc1ccc(NC(=O)CCCn2c(=O)c3cccn3c3cccnc32)cc1C	-0.5%	?	?	·	8.1%	-2.6%
CCN(CC)S(=O)(=O)c1ccc(C(=O)NCCSc2c(-c3ccc(C)cc3)[nH]c3ccccc23)cc1	-13.6%	8.2µM*	5.8µM*	·	4.8%	5.9%
CC(=O)c1c(C)nn(CC(O)Cn2c3c(c4cc(C)ccc42)CCCC3=O)c1C (stereo unspecified)	-27.7%	?	?	0.4%	-19.2%	5.0%
CNCCCCOc1ccccc1-c1ccccc1	5.4%	?	25.9µM*	-5.2%	-15.2%	-2.7%
COC(=O)/C=C1\SC(=NC(=O)c2ccc(-c3ccccc3)cc2)NC1=O	-26.3%	-24.6%	?	18.9µM*	-9.0%	4.8%
CCOC(=O)N1CCN(C(=O)Cc2ccc(Cl)cc2)CC1	-2.9%	-12.4%	0.2%	-4.9%	-9.0%	0.0%
O=C(CNC(=O)Cc1ccccc1)N=Nc1c(O)[nH]c2ccccc12	-7.4%	-24.2%	3.3%	-12.5%	5.6%	-0.3%
COc1ccc(S(=O)(=O)N2CCCCC2)cc1NC(=O)C1COc2ccccc2O1 (stereo unspecified)	-8.5%	23.1µM*	23.1µM*	-1.7%	-11.4%	-20.6%
O=C(OCC#CCSc1nnc(-c2cccc3ccccc23)o1)c1csc2ccccc12	·	·	·	·	·	-0.4%
COc1ccc(/C=C/N(CCc2ccc(OC)c(OC)c2)C(=O)c2ccccn2)cc1	·	·	·	·	·	6.9%[21 µM]
C/C(=N/NC(=O)c1ccc(C(C)(C)C)cc1)c1ccccn1	·	0.231µM*	0.461µM*	-1.2%	6.6%	·
Cn1nc(C(=O)N2CCN(c3ccccc3)CC2)c2c1-c1ccccc1SC2	-10.3%	8.9%	-4.8%	·	13.0%	14.3%
COc1ccc(CCNC(=O)C2CCN(C(=O)c3ccc(Br)cc3)CC2)cc1	-3.5%	?	?	26.7µM*	?	·
O=C(NCCC1=CCCCC1)c1coc(=O)c(Br)c1	-2.3%	0.366µM*	0.116µM*	-2.5%	-5.6%	4.9%
COc1ccccc1Cn1c(CNS(=O)(=O)c2ccc(Cl)s2)nc2cccnc21	-6.2%	?	?	·	-4.2%	7.7%
O=C(c1ccoc1)N1CCN(c2cc(-c3cccnc3)nc3cc(-c4cccc(Cl)c4)nn23)CC1	·	7.31µM*	18.4µM*	?	·	·
COc1ccccc1C1=Nn2c(nnc2-c2cccc(OC)c2OC)SC1	·	·	·	·	·	5.6%
CCOc1cc(CNC(=O)c2ccc3c(c2)NC(=O)C2CCCCN32)cc(OCC)c1OCC (stereo unspecified)	-3.8%	?	18.4µM*	·	8.4%	6.5%
CN(C)S(=O)(=O)c1cccc(NC(=O)COC(=O)c2cc(-c3cccc(Br)c3)nc3ccccc23)c1	-11.0%	?	?	6.0%	6.3%	5.8%
O=C(CSc1nnc(SCc2cccc3ccccc23)s1)N=Nc1c(O)[nH]c2ccccc12	47.9%	·	·	·	·	2.6%
O=C(CSc1nnc(CNC(=O)c2ccccc2)n1-c1cccc(Cl)c1)Nc1ccccc1F	0.3%	?	?	·	1.8%	5.8%
CCN(C[C@H]1N[C@@](CC)(C(=O)OC)[C@H]2C(=O)N(C)C(=O)[C@@H]12)C(=O)COC	-0.6%	3.1%	1.3%	-13.6%	-11.4%	0.5%
CCN(C(=O)C(C)OC(=O)c1nn(-c2ccccc2C(F)(F)F)cc1O)c1ccccc1 (stereo unspecified)	-4.6%	-17.8%	-11.8%	-2.2%	-16.7%	2.3%
CCCCC(=O)NC(=S)Nc1c(C)cc(Br)cc1C	-12.1%	18.4µM*	20.6µM*	15µM*	-23.9%	0.0%
COc1cccc(C(=O)N(Cc2cccnc2)c2nc3c(OC)ccc(C)c3s2)c1OC	-8.0%	23.1µM*	?	·	14.6%	7.8%
SMILES	GCN5L2 inh	TDP1 cell noCPT	DT40 TDP1 CPT	PLK1 PBD block	VDR inhibitor	TDP1 inh
COc1ccc(CCNC(=O)CCc2c(C)nc3c(c(C)nn3-c3ccc(C)c(C)c3)c2C)cc1OC	-5.4%	16.4µM*	20.6µM*	·	-7.7%	5.8%
CCOc1ccccc1C(=O)N1CCCCC1CCN1CCOCC1 (stereo unspecified)	-6.8%	7.6%	-7.3%	·	19.7%	0.0%
Cc1ccc(C2C(C#N)=C(N)Oc3cc4c(cc32)OCO4)cc1 (stereo unspecified)	-3.3%	?	25.9µM*	-5.3%	2.8%	12.0%
Nc1c(C(=O)NCc2ccc3c(c2)OCO3)c2nc3ccccc3nc2n1CCCN1CCOCC1	-9.9%	?	23.1µM*	-2.0%	-2.6%	3.9%
COC(=O)c1ccc(-c2ccc(/C=N/N3C(=O)C4C5C=CC(C6CC56)C4C3=O)o2)cc1 (stereo unspecified)	-1.4%	18.4µM*	?	-1.1%	-29.7%	3.4%
CCn1c(SCC(=O)Nc2c(C)cccc2C)nnc1-c1nonc1NC(C)=O	4.3%	-20.2%	-6.7%	·	13.4%	1.6%
COCOCCn1cc(CN2CCS(=O)(=O)N(Cc3ccc(-c4ccc(OC)cc4)cc3)C(C(C)C)C2=O)nn1 (stereo unspecified)	·	16.4µM*	14.6µM*	-4.5%	·	·
CC(OC(=O)c1cc2sccc2n1C)C(=O)NCc1ccc(F)cc1 (stereo unspecified)	2.8%	-27.5%	-23.5%	-5.1%	-11.8%	7.2%
CCC1CN(S(=O)(=O)c2cc(-c3cc(C)no3)ccc2OC)c2cc(C)ccc2O1 (stereo unspecified)	-17.9%	23.1µM*	18.4µM*	-8.7%	-4.8%	0.0%
Cc1ccc(Cl)cc1NC(=O)CC1Sc2ccccc2NC1=O (stereo unspecified)	-1.0%	4.3%	-9.3%	·	-19.9%	·
CCc1ccc(CNC(=O)C2CCCN(c3nn4cc(-c5ccc(F)cc5)nc4s3)C2)cc1 (stereo unspecified)	-5.1%	16.4µM*	16.4µM*	·	-1.3%	11.2%
COc1cccc(-c2cc(C(F)(F)F)nc(-n3cncn3)n2)c1	3.7%	-23.4%	-13.7%	-13.3%	5.7%	-6.4%
Cc1cccc2nc(-c3cccc(NC(=O)c4ccc(Cl)cc4)c3)cn12	-4.9%	?	20.6µM*	-4.8%	-16.7%	6.6%
CCCCCCCCCCCCCC[C@@H](O)[C@@H](O)[C@@H](N)CO	40.1%	·	·	·	67.4%	9.5%
c1ccc2oc(-c3[nH]ncc3CN(Cc3ccncc3)CC3CCCO3)cc2c1 (stereo unspecified)	-23.3%	25.9µM*	?	-7.5%	-1.9%	7.4%
NC(=O)/C(=N\OC(=O)c1ccco1)c1nc(-c2ccc(Br)cc2)cs1	3.1%	?	?	5.32µM*	-16.1%	10.5%
CC1CCc2c(sc3nnn(CC(=O)Nc4ccccc4Cl)c(=O)c23)C1 (stereo unspecified)	1.1%	16.4µM*	?	·	4.1%	5.3%
Cc1ccc(CNC(=O)c2ccc(N3CCC4(CC3)CC(c3cccc(Br)c3)=NO4)c(NC(=O)c3ccc(Br)cc3)c2)cc1	-4.8%	-5.2%	-5.4%	3.5%	-11.0%	-0.1%
CC(NC(=S)Nc1ccc(F)cc1)c1ccccc1 (stereo unspecified)	-2.4%	?	-2.9%	-6.8%	?	·
